Values joined by “and” are separate entries in the source; they are usually repeats but may differ in a detail not shown here. Equal values may be shown once. This is part of a sample that, as a whole, favours compounds with a hit. Of some 83,000 tested, about 20% had one in any assay.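 Treatment: one concentration, 48 hours, 96-well format. Scoring: percent growth, with anything below 10 considered active.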 The source holds several records for some structures; these can differ, active in one and inactive in another. Active and inactive are the calls of the source.
test system: HT29 colon; experiment: NCI-60 one-dose screen, 48 h (100 = growth as untreated, 0 = no growth, -100 = all killed); details: 10 µM
Description: Growth inhibition of the HT29 human tumor cell line is measured as a screen for anti-cancer activity. Cells are grown in 96 well plates and exposed to the test compound for 48 hours. Compounds are tested at a single concentration, which is 10^-5 M for most compounds. The reported endpoint is percent growth (GI% or GIPRCNT), where numbers from 0 - 100% represent growth inhibition, and numbers from -100% - 0 represent cell death. For example, a value of 40 represents 60% growth inhibition. A value of 0 means no net growth occurred over the course of the experiment. A value of -40 indicates 40% of cells at the beginning of the experiment died by the end of the experiment. A value of -100 means all cells are dead at the end of the experiment.
NCI-60 Human Tumor Cell Lines Screen was performed using the standard one-dose NCI protocol, which is described in more detail at https://dtp.cancer.gov/discovery_development/nci-60/default.htm.
Compounds with GIPRCNT values below 10 were considered active. Activity score was based on GIPRCNT using the following formula: […]
Score is 0 for GIPRCNT values of 100 or above, 50 for GIPRCNT values of 0, and 100 for GIPRCNT values of -100.

Question: With `C[C@@H]1CCC/C=C/[C@H]2C[C@@H](O)C[C@@H]2[C@@H](O)/C=C/C(=O)O1` as the compound, how does the growth read?
Answer: Its growth is 0.531% (active).

Question: With `CC1=C2C(=C[C@@](C)(C=O)[C@@H]2O)C(=O)[C@](C)(O)C12CC2` as the compound, how does the growth read?
Answer: Its growth is 4.21% (active).

Question: Which growth does the source give for `CC1=C(CCC=NNC(N)=O)C2=C(C)C3(CC3)[C@@](C)(O)C(=O)C2=C1` here?
Answer: The growth was -9.67% (active).

Question: How did the growth turn out when `COc1cc2c(O[C@@H]3OC[C@H](O)[C@H](O)[C@H]3O)c3c(c(-c4ccc5c(c4)OCO5)c2cc1OC)C(=O)OC3` was run?
Answer: Its growth is 38.6% (inactive).

Question: How did the growth turn out when `CC1=C[C@H]2O[C@@H]3C[C@H]4OC(=O)/C=C\C=C\[C@H]([C@@H](C)O)OCC/C(C)=C/C(=O)OC[C@@]2(CC1)[C@]4(C)[C@]31CO1` was run?
Answer: The growth was -27.7% (active).

Question: For `COC(=O)[C@H]1[C@@H](O)[C@@]2(O)c3c(OC)cc(OC)cc3O[C@@]2(c2ccc(OC)cc2)[C@@H]1c1ccccc1`, which growth is on record?
Answer: Its growth is -34.3% (active).

Question: `O=C(CCCc1ccc(N(CCCl)CCCl)cc1)OCc1ccccc1` was tested. Which growth did it give?
Answer: Its growth is 95.8% (inactive).

Question: `N#Cc1c(-n2c(Br)c(Br)c3cc(Br)ccc32)[nH]c2c(Br)cc(Br)cc12` was tested. Which growth did it give?
Answer: The growth was -15.1% (active).

Question: With `CCCCCCCCCC(=O)N[C@@](C)(CC)C(=O)N1CCC[C@H]1C(=O)N[C@@H](CC(C)C)C(=O)N[C@@](C)(CC)C(=O)N[C@@H](CCC(N)=O)C(=O)N[C@H](CCC(N)=O)C(=O)NC(C)(C)C(=O)NC(C)(C)C(=O)N[C@@H](CCC(N)=O)C(=O)N[C@H](CC(C)C)C(=O)N[C@H](CO)CC(C)C` as the compound, how does the growth read?
Answer: The growth was -40.3% (active) and -67.2% (active).

Question: `C/C=C/CC(C)C(O)[C@H](NC(=O)[C@@H]1CCCN1C(=O)C(C)(C)NC(=O)CCCCCCCCC)C(=O)N[C@@](C)(CC)C(=O)N[C@@H](CCC(N)=O)C(=O)N[C@H](CCC(N)=O)C(=O)NC(C)(C)C(=O)NC(C)(C)C(=O)N[C@@H](CCC(N)=O)C(=O)N[C@H](CC(C)C)C(=O)N[C@H](CO)CC(C)C` (stereo not given in full) was tested. Which growth did it give?
Answer: The growth was 58.1% (inactive) and 90.2% (inactive).

Question: How did the growth turn out when `NC1CCc2cc(O)c(O)cc2C1` (stereo not given) was run?
Answer: The growth was 39.7% (inactive).

Question: `N#Cc1nc(-c2ccccc2)oc1N1CCC(S(=O)(=O)F)CC1` was tested. Which growth did it give?
Answer: The growth was 102% (inactive).

Question: With `CC1=C(CN(O)C(N)=O)C2=C(C)C3(CC3)[C@@](C)(O)C(=O)C2=C1` as the compound, how does the growth read?
Answer: The growth was 0.349% (active).

Question: `CC1=C[C@H]2O[C@@H]3C[C@@H](O)[C@](C)([C@@]2(C)CC1)[C@@]31CO1` was tested. Which growth did it give?
Answer: Its growth is 11.4% (inactive).

Question: For `Cc1ccc(CNc2nc3ccc(OC/C(=C/F)CN)cc3o2)cn1`, which growth is on record?
Answer: Its growth is 112% (inactive).

Question: With `CC1=C2C(=C[C@@](C)(COS(C)(=O)=O)[C@@H]2O)C(=O)[C@](C)(O)C12CC2` as the compound, how does the growth read?
Answer: The growth was 3.64% (active).

Question: `C/C=C/CC(C)C(O)[C@H](NC(=O)[C@@H]1CCCN1C(=O)C(C)(C)NC(=O)CCCCCCCCC)C(=O)NC(C)(C)C(=O)N[C@@H](CCC(N)=O)C(=O)N[C@H](CCC(N)=O)C(=O)NC(C)(C)C(=O)NC(C)(C)C(=O)N[C@@H](CCC(N)=O)C(=O)N[C@H](CC(C)C)C(=O)N[C@H](CO)CC(C)C` (stereo not given in full) was tested. Which growth did it give?
Answer: The growth was 4.29% (active) and 5.04% (active).

Question: `C/C=C\C(=O)O[C@@H]1CC2O[C@@H]3C=C(C)C(=O)C[C@]3(C)[C@]1(C)[C@]21CO1` was tested. Which growth did it give?
Answer: Its growth is -33.4% (active).

Question: Which growth does the source give for `COc1cc2c(cc1OC)[C@@H]1N(CC2)C(=O)c2ccccc2[C@@]1(C)C(=O)O` here?
Answer: Its growth is 107% (inactive).

Question: `CC(=O)O[C@@H]1[C@@H]2O[C@H]2[C@@](C)(O)C(=O)[C@@H](C)C/C=C/[C@H]2[C@@H]3O[C@]3(C)[C@@H](C)C3[C@H](Cc4ccccc4)NC(=O)[C@@]312` (stereo not given in full) was tested. Which growth did it give?
Answer: The growth was 36.3% (inactive).

Question: Which growth does the source give for `CC1=C2C(=C[C@@](C)(COC(=O)c3ccc(S(=O)(=O)F)cc3)[C@@H]2OC(=O)c2ccc(S(=O)(=O)F)cc2)C(=O)[C@](C)(O)C12CC2` here?
Answer: Its growth is 2.13% (active).

Question: For `CC(C)(O)/C=C/C(=O)[C@](C)(O)[C@H]1[C@H](O)C[C@@]2(C)[C@H]3CC=C4[C@@H](C[C@H](O)C(=O)C4(C)C)[C@]3(C)C(=O)C[C@]12C`, which growth is on record?
Answer: Its growth is 3.2% (active).

Question: For `C=C1[C@@H](C)C2[C@H](Cc3ccccc3)NC(=O)[C@]23[C@H](OC(C)=O)/C=C/[C@@](C)(O)C(=O)[C@@H](C)C/C=C/[C@H]3[C@@H]1O` (stereo not given in full), which growth is on record?
Answer: Its growth is 11.8% (inactive).

Question: Which growth does the source give for `COC1[C@@H]2C[C@H]3C(C)(C)O[C@@](C/C=C(/C)C(=O)O)(C2=O)[C@]32Oc3c(CC=C(C)C)c4c(c(O)c3C(=O)[C@H]12)C=CC(C)(C)O4` (stereo not given in full) here?
Answer: The growth was -33.3% (active).

Question: `COc1cc2c(O[C@@H]3OC[C@H](OC(C)=O)[C@H](OC(C)=O)[C@H]3O)c3c(c(-c4ccc5c(c4)OCO5)c2cc1OC)C(=O)OC3` was tested. Which growth did it give?
Answer: The growth was 9% (active).

Question: How did the growth turn out when `CC1=C[C@H]2O[C@@H]3C[C@H]4OC(=O)/C=C\C=C\[C@H]([C@@H](C)O)OCC[C@@H](C)[C@H](O)C(=O)OC[C@@]2(CC1)[C@]4(C)[C@]31CO1` was run?
Answer: Its growth is -27.8% (active).

Question: `CC1=C2C(=C[C@@](C)(COC(=O)c3ccc(S(=O)(=O)F)cc3)[C@@H]2O)C(=O)[C@](C)(O)C12CC2` was tested. Which growth did it give?
Answer: The growth was -17.9% (active).

Question: Which growth does the source give for `CC1=C(CN(O)C(N)=O)C2=C(C)C3(CC3)[C@](C)(O)C(=O)C2=C1` here?
Answer: The growth was 3.85% (active).

Question: `COc1cccc2c1cc([N+](=O)[O-])c1c(C(=O)O)cc3c(c12)OCO3` was tested. Which growth did it give?
Answer: Its growth is 0.133% (active).

Question: For `CCC(C)[C@H]1C(=O)O[C@H](C(C)C)C(=O)N(C)[C@@H](C(C)C)C(=O)O[C@H](C(C)C)C(=O)N(C)[C@@H](C(C)C)C(=O)O[C@H](C(C)C)C(=O)N1C` (stereo not given in full), which growth is on record?
Answer: Its growth is 9.91% (active).

Question: `COc1cc(OC)c(S(=O)(=O)N(CCCl)CCCl)cc1C(=O)/C=C/c1ccc(Cl)cc1` was tested. Which growth did it give?
Answer: The growth was 79.5% (inactive).

Question: `C/C=C/CC(C)C(O)[C@H](NC(=O)[C@@H]1CCCN1C(=O)C(C)(C)NC(=O)CCCCCCCCC)C(=O)N[C@@](C)(CC)C(=O)N[C@@H](CCC(N)=O)C(=O)N[C@H](CCC(N)=O)C(=O)NC(C)(C)C(=O)N[C@@](C)(CC)C(=O)N[C@@H](CCC(N)=O)C(=O)N[C@H](CC(C)C)C(=O)N[C@H](CO)CC(C)C` (stereo not given in full) was tested. Which growth did it give?
Answer: Its growth is 116% (inactive) and 29.2% (inactive).

Question: With `COc1cc(C)c(-c2ccc(OC)c(=O)cc2C)c(OC)c1OC` as the compound, how does the growth read?
Answer: The growth was 4.37% (active) and 113% (inactive).

Question: With `C/C=C/CC(C)C(O)[C@H](NC(=O)[C@@H]1CCCN1C(=O)C(C)(C)NC(=O)CCCCCCC)C(=O)N[C@@](C)(CC)C(=O)N[C@@H](CCC(N)=O)C(=O)N[C@H](CCC(N)=O)C(=O)NC(C)(C)C(=O)NC(C)(C)C(=O)N[C@@H](CCC(N)=O)C(=O)N[C@H](CC(C)C)C(=O)N[C@H](CO)CC(C)C` (stereo not given in full) as the compound, how does the growth read?
Answer: The growth was 113% (inactive) and 37.8% (inactive).

Question: How did the growth turn out when `CN1C(=O)[C@]23SSC1(C)C(=O)N2[C@H]1Nc2ccccc2C1([C@@]12c4ccccc4N[C@@H]1N1C(=O)C4(C)SS[C@]1(C(=O)N4C)[C@H]2O)[C@@H]3O` (stereo not given in full) was run?
Answer: Its growth is -66.7% (active).

Question: With `CN(CCF)/N=N/c1nc[nH]c1C(N)=O` as the compound, how does the growth read?
Answer: Its growth is 42% (inactive).

Question: For `CC1=C2C(=O)[C@](C)(CO)C=C2C(=O)[C@](C)(O)C12CC2`, which growth is on record?
Answer: Its growth is 2.57% (active).

Question: For `CC(C)=CCc1c2c(c(O)c3c1O[C@]14C(=C[C@@H]5C[C@H]1C(C)(C)O[C@@]4(C/C=C(/C)C(=O)O)C5=O)C3=O)C=CC(C)(C)O2`, which growth is on record?
Answer: Its growth is -86.7% (active).

Question: With `C[C@@H]1C[C@H]2C(=O)O[C@@H](C)C(NC(=O)[C@H](Cc3cc(F)cc(F)c3)NC(=O)Nc3ccc(OS(=O)(=O)F)cc3)C(=O)N3CCC[C@H]3C(=O)N3CCO[C@H](C)[C@H]3C(=O)N[C@@H](CO)C(=O)N2C1` (stereo not given in full) as the compound, how does the growth read?
Answer: Its growth is 34.6% (inactive).

Question: For `CC(=O)O[C@@H]1C[C@H]2O[C@@H]3C=C(C)CC[C@]3(C)[C@]1(C)[C@]21CO1`, which growth is on record?
Answer: Its growth is 8.97% (active).

Source: PubChem BioAssay (NCI)
